About 10,000 (2.8%) of roughly 360,000 compounds were called active. Not shown: some 4% with an inconclusive outcome. The entries come from a sample that favours actives as a whole. A number with no mark means an inactive call. Calls come from the whole dose curve; as a rule, active = well fitted inhibition curve with a large enough effect; inconclusive = small, poorly fitted or top-dose-only effect; inactive = flat fitted curve, though single readings scatter.
What follows are molecules tested against Serine/threonine-protein kinase PLK1 (Homo sapiens) (UniProt P53350) (assay: qHTS for Inhibitors of PLK1-PDB (polo-like kinase 1 - polo-box domain): Primary Screen). Conditions: Plk1 PBD binding of FITC phosphopeptide, fluorescence polarization.
% is set by controls: 0 for no effect and ±100 for the full control effect; potency is the fitted concentration of half-maximal effect.
Note: nearly all actives have a fitted effect of over 65% in size.
Throughout, for max response, negative = inhibition: series mostly up to about 57 µM.

Serine/threonine-protein kinase PLK1 (Homo sapiens), sequence (P53350 whole entry, looked up, the tested form may be a part): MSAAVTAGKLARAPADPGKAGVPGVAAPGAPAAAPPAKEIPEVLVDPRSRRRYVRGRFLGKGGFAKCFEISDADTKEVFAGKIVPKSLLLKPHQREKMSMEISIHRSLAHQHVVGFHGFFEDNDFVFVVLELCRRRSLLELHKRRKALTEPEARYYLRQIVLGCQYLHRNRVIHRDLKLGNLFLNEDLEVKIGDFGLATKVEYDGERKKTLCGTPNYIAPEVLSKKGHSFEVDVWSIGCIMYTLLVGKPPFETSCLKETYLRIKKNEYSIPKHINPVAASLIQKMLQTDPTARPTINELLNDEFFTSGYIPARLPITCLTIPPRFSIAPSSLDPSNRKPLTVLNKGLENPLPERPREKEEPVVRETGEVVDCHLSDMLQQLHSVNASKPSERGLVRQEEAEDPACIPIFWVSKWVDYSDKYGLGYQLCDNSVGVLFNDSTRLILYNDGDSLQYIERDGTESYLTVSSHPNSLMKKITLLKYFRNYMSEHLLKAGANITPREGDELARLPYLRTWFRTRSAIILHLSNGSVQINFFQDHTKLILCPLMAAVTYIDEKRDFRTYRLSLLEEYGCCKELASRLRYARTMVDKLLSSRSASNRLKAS

SMILES	max response, negative = inhibition [%]	Potency
O=C(O)c1ccccc1/C=N/Nc1ccc(S(=O)(=O)Nc2ccc(Cl)cc2)cc1[N+](=O)[O-]	-22.4	–
COc1cc(NC(=S)N2CCCC(C)C2)c(OC)cc1Cl (stereo not given)	–	18.9 µM (active)
CN(C(=O)COC(=O)c1ccc(Br)o1)c1c(N)n(Cc2ccccc2)c(=O)[nH]c1=O	2.32	–
CC(c1ccco1)N(C(=O)Nc1ccccc1)C1CCCCC1 (stereo not given)	-2.64	–
Nc1cc(=O)n(Cc2ccccc2)c(=O)n1Cc1ccccc1	-11.9	–
O=C(CSc1nc2[nH]ncc2c(=O)[nH]1)Nc1ccc(F)cc1	-1.42	–
O=C(CSc1ccccc1)Nc1cccc(S(=O)(=O)N2CCCCC2)c1	3.72	–
O=C(NNS(=O)(=O)c1ccc(F)cc1)c1cnccn1	-1.36	–
O=C(Cc1ccc([N+](=O)[O-])cc1)NCCS(=O)(=O)N1CCN(c2ccccc2)CC1	-7.66	–
CCCCCCNC(=O)O[C@H]1CN(C(=O)OC(C)C)N(C(=O)OC(C)C)[C@@H]2CN(S(=O)(=O)c3ccc(C)cc3)C[C@]12O	-12.5	–
CC(=O)N1CCN(Cc2cc(=O)oc3cc(C)ccc23)CC1	-2.03	–
CC1(C(=O)NS(=O)(=O)c2ccccc2)CCN1C(=O)c1ccccc1 (stereo not given)	-4.3	–
c1ccc(-c2cc3c(NCC4COc5ccccc5O4)ncnc3s2)cc1 (stereo not given)	-4.18	–
CCCNC(=O)C1(C)CCN(Cc2ccc(Cl)c(Cl)c2)C1 (stereo not given)	-1.65	–
Cc1nc2ccccc2nc1CC(O)(c1ccccc1)c1ccccc1	-15.9	–
Cc1ccc(-n2nc(-c3ccco3)cc2C(=O)NCc2cccnc2)cc1	–	9.47 µM (active)
Cc1ccc2c(c1)C(c1ccccc1)N(C(=O)c1ccc(S(=O)(=O)N3CCOCC3)cc1)CC(=O)N2 (stereo not given)	–	23.8 µM (active)
O=[N+]([O-])/C=C/c1ccc2c(ccn2Cc2ccccc2)c1	–	3.36 µM (active)
N#Cc1ccc(-c2nc3c(Cl)cc(C(F)(F)F)cn3c2Cc2ccccc2C(F)(F)F)cc1	1.56	–
O=C(CSCc1ccc([N+](=O)[O-])cc1)NCCSCc1ccccc1	-1.81	–
COc1cc(NC(=O)CSC(=S)N2CCCC2)c(OC)cc1Cl	-15.5	–
Cc1ccc(-c2c(N)nc3ncccn23)cc1	2.55	–
CSCCC(NC(=O)COc1ccccc1)C(=O)N1CCN(c2cccc(C(F)(F)F)c2)CC1 (stereo not given)	10.8	–
COc1cc(CNC2CCCC2)c(Br)cc1OCc1ccccc1	-0.667	–
Cc1cccc(OCC(=O)Nc2ccc(NC(=O)c3ccco3)c(C)c2)c1	-7.98	–
Nn1c(SCC(=O)Nc2nccs2)nnc1-c1ccco1	-17.8	–
Cc1cc(C(=O)COC(=O)C2CC2)c(C)n1-c1ccc(F)cc1	3.31	–
COc1cc(C(=O)CCc2ccc3c(c2)OCO3)cc(OC)c1OC	-9.68	–

SMILES	max response, negative = inhibition [%]	Potency
COCCNC(=O)Nc1ccc2nc(-c3ccco3)c(-c3ccco3)nc2c1	–	21.2 µM (active)
O=C1NC[C@H](CCCCN2CCN(CCc3ccccc3)C(=O)C2=O)N(CC2CCCCC2)C1=O	-4.62	–
CC(C)Oc1ccc(CC(=O)NNC(=S)Nc2ccc(Br)cc2)cc1	–	13.4 µM (active)
CCC(c1nnnn1-c1ccc2c(c1)OCCO2)N1CCN(c2ccc(C(F)(F)F)cn2)CC1 (stereo not given)	3.69	–
N#Cc1c(-c2ccccc2)nc(SCc2cccc(C(F)(F)F)c2)[nH]c1=O	–	23.8 µM (active)
CCOC(=O)C1(CCOc2ccccc2)CCN(Cc2cc(OC)cc(OC)c2)CC1	-2.45	–
CCn1c(COc2ccc(OC)cc2)nnc1SCC(=O)Nc1cc(OC)ccc1OC	-3.02	–
COc1cccc(-n2c(=S)sc3c(=O)n(-c4ccccc4C)c(SCC(=O)O)nc32)c1	-8.81	–
O=C(Nc1n[nH]c(C(F)(F)F)n1)c1cccs1	-23.4	–
O=C(Nc1ccc(S(=O)(=O)N2CCCCC2)cc1)C1CC(=O)N(c2ccc(F)cc2)C1 (stereo not given)	-7.84	–
COc1ccccc1C1C(C#N)=C(N)Oc2c1c(-c1ccccc1)nn2-c1ccccc1 (stereo not given)	-0.276	–
CC1(C(=O)NCc2ccccc2)CN(S(C)(=O)=O)CC(=O)N1CC(F)(F)F (stereo not given)	3.31	–
N#Cc1ccc(-c2ccc3nccn3c2)cc1	-5.23	–
CC1CCN(C(=S)c2cccc(O)c2)CC1	–	18.9 µM (active)
COC(=O)[C@]12CCCCC=C1N(Cc1ccccc1)C(=O)[C@H](CC(=O)NCc1ccc(C)o1)C2	-1.64	–
O=C(NC(=S)Nc1ccc(S(=O)(=O)N2CCOCC2)cc1)c1ccccc1[N+](=O)[O-]	–	33.6 µM (active)
CCC(C)(C)NC(=O)C(c1cccc(OC)c1OC)N(CC(C)C)C(=O)CCC(=O)Nc1cc(C)on1 (stereo not given)	–	10.6 µM (active)
C=CCn1c(SCc2cccc(F)c2)nc2cc(C(=O)N3CCC(C(N)=O)CC3)ccc2c1=O	-5.4	–
COc1ccc(S(=O)(=O)N2CCCCC2c2cc(C(=O)NCc3ccc(F)cc3)no2)cc1 (stereo not given)	4.51	–
CCCCCCCCN1C(=O)[C@H](CC(=O)NCc2cccc3ccccc23)C[C@@]2(C(=O)OC)CCCCC=C12	-2.64	–
O=C(NCc1cccc(C(F)(F)F)c1)c1ccc2sc(COCCO)nc2c1	-3.85	–
CCOc1cc(C(=O)OCC(=O)Nc2cccc(C)c2)ccc1OCC(=O)N1CCOCC1	-7.2	–
Cc1ccc(C(NC(=O)C2CCN(CCOc3ccc(Cl)cc3Cl)CC2)c2ccccn2)cc1 (stereo not given)	-11.3	–
CSCCC(NS(=O)(=O)c1ccccc1F)C(=O)N1CC=C(c2ccccc2)CC1 (stereo not given)	0.274	–
COCCNc1ncnc2c1ncn2[C@H]1CN(Cc2ccc(OC)cc2)C[C@@H](CO)O1	5.71	–
COc1ccc(N(CC(=O)NCC2CCCO2)C(=O)CCC(=O)Nc2nccs2)c(OC)c1 (stereo not given)	-9.55	–
COc1ccc(OCc2ccc(-c3nc4ccccc4c(=O)n3N)o2)cc1	2.15	–
